Article PMC9838217, “Structure of SALL4 zinc finger domain reveals link between AT-rich DNA binding and Okihiro syndrome”
Numbering of substitutions follows the chain as printed.

Assays:
Experiment in all cases: HT-SELEX; high values mean tight binding
Conditions in all cases: protein: recombinant; vector His6-GST; dsDNA, one strand shown
SALL4 ZFC4 WT (HT-SELEX) = biological target: T1, SALL4 ZFC4 WT (HT-SELEX) (Mus musculus, UniProt Q8BX22 870-940)
T1 sequence: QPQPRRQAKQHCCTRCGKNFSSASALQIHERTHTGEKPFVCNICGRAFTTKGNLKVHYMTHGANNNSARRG
In short: (§1)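 For each canonical k-mer, binding signal is the read fraction as fold change versus the initial random library. Data came from up to 6 triplicate cycles in which purified recombinant mouse SALL4 zinc finger cluster 4 (residues 870–940, 1 µg) was incubated 10 min at room temperature with library DNA (1.5 µg first cycle, 200 ng later) in 100 µl of 10 mM Tris–HCl pH 7.5, 50 mM NaCl, poly(dI-dC), DTT, followed by Ni2+ bead capture, PCR amplification, MiSeq sequencing and a 6-mer scan.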

[1] = biological target: T2, SALL4 ZFC4 R900W (HT-SELEX) (Mus musculus, UniProt Q8BX22 870-940, R900W)
T2 sequence: T1 sequence with R31W
In short: as §1

[2] = biological target: T3, SALL4 ZFC4 G921D (HT-SELEX) (Mus musculus, UniProt Q8BX22 870-940, G921D)
T3 sequence: T1 sequence with G52D
In short: as §1

Sequence	binding signal (SALL4 ZFC4 WT (HT-SELEX)) [fold-change vs cycle 0]	binding signal [1] [fold-change vs cycle 0]	binding signal [2] [fold-change vs cycle 0]
CTATAG	1.37 ± 0.136	1.45 ± 0.0344	1.35 ± 0.128
TTGAAA	1.92 ± 0.106	1.88 ± 0.0943	1.7 ± 0.131
ATCGAT	1.23 ± 0.075	1.21 ± 0.0415	1.3 ± 0.0771
ATCGGA	0.708 ± 0.0433	0.804 ± 0.0524	0.928 ± 0.0274
CGTGAC	0.379 ± 0.0323	0.463 ± 0.0197	0.556 ± 0.043
CCTGGA	0.496 ± 0.0295	0.556 ± 0.0141	0.647 ± 0.0202
AAAGTT	1.85 ± 0.124	1.9 ± 0.107	1.7 ± 0.189
AATCGG	0.593 ± 0.0172	0.657 ± 0.021	0.763 ± 0.0166
GAGTAA	1.45 ± 0.0607	1.57 ± 0.0835	1.43 ± 0.106
ACCTCT	0.859 ± 0.0231	0.978 ± 0.0308	1.02 ± 0.0211
GCCTTA	0.573 ± 0.0273	0.685 ± 0.0271	0.783 ± 0.0268
TCATCA	1.46 ± 0.0322	1.56 ± 0.0457	1.49 ± 0.0698
CATAGG	0.854 ± 0.0242	0.918 ± 0.0253	0.978 ± 0.022
GTCTTA	1.27 ± 0.0474	1.39 ± 0.0618	1.35 ± 0.0901
AAGCTA	1.18 ± 0.0764	1.3 ± 0.0578	1.28 ± 0.0869
CTATCA	1.36 ± 0.0524	1.47 ± 0.0491	1.41 ± 0.0867
AGCATG	0.713 ± 0.0228	0.806 ± 0.0264	0.882 ± 0.0429
AACACA	1.18 ± 0.0535	1.29 ± 0.058	1.27 ± 0.0417
AGGGCA	0.305 ± 0.031	0.354 ± 0.00942	0.51 ± 0.0852
CACTCC	0.513 ± 0.0257	0.603 ± 0.0288	0.684 ± 0.0287

Sequence	binding signal (SALL4 ZFC4 WT (HT-SELEX)) [fold-change vs cycle 0]	binding signal [1] [fold-change vs cycle 0]	binding signal [2] [fold-change vs cycle 0]
CTACTC	0.863 ± 0.0395	0.998 ± 0.0566	0.992 ± 0.0109
CCATGC	0.345 ± 0.0259	0.399 ± 0.0174	0.514 ± 0.0663
ATAATC	2.69 ± 0.205	2.05 ± 0.113	1.81 ± 0.145
AGACAA	1.15 ± 0.0323	1.28 ± 0.0792	1.26 ± 0.0604
AAGCAG	0.683 ± 0.026	0.821 ± 0.0507	0.85 ± 0.0183
ACCTGA	0.842 ± 0.0331	1 ± 0.047	1.02 ± 0.0552
CTCTGA	0.812 ± 0.0446	0.948 ± 0.0551	0.993 ± 0.0433
ATGTGG	0.714 ± 0.021	0.787 ± 0.0136	0.851 ± 0.0464
TGGAAA	1.28 ± 0.069	1.27 ± 0.0696	1.23 ± 0.0625
ATGTTC	1.28 ± 0.0355	1.37 ± 0.0462	1.36 ± 0.0792
ACATGA	1.38 ± 0.0574	1.49 ± 0.0283	1.4 ± 0.088
CTTTTA	1.77 ± 0.0546	1.86 ± 0.125	1.63 ± 0.122
ATTATG	2.78 ± 0.17	1.94 ± 0.0249	1.74 ± 0.121
TAGAGA	1.42 ± 0.0253	1.54 ± 0.113	1.48 ± 0.0729
CACAAA	0.978 ± 0.0432	1.1 ± 0.0594	1.09 ± 0.0653
ACGGTC	0.362 ± 0.0473	0.432 ± 0.0371	0.553 ± 0.067
AACATT	1.95 ± 0.0486	1.96 ± 0.0488	1.79 ± 0.136
GCAAGA	0.671 ± 0.0141	0.766 ± 0.0335	0.825 ± 0.0528
TCAACA	1.19 ± 0.0385	1.35 ± 0.0647	1.3 ± 0.0976
TCAAAA	1.67 ± 0.118	1.58 ± 0.0814	1.5 ± 0.116

Sequence	binding signal (SALL4 ZFC4 WT (HT-SELEX)) [fold-change vs cycle 0]	binding signal [1] [fold-change vs cycle 0]	binding signal [2] [fold-change vs cycle 0]
ATTCGG	0.592 ± 0.0176	0.669 ± 0.0177	0.753 ± 0.0617
TCCTCA	0.899 ± 0.0263	1.04 ± 0.0214	1.06 ± 0.0234
AGCTTC	0.709 ± 0.0328	0.839 ± 0.0164	0.895 ± 0.0229
GCAACA	0.54 ± 0.0464	0.629 ± 0.0238	0.72 ± 0.0281
AAATTT	2.66 ± 0.248	2.17 ± 0.141	1.93 ± 0.166
ACGAGA	0.811 ± 0.0345	0.922 ± 0.0447	0.957 ± 0.0409
GCCATA	0.544 ± 0.0118	0.556 ± 0.0265	0.681 ± 0.0554
GCATCC	0.382 ± 0.0508	0.43 ± 0.0105	0.551 ± 0.0913
ATACAA	2 ± 0.0726	1.98 ± 0.0733	1.76 ± 0.0991
GTACAA	1.14 ± 0.0399	1.26 ± 0.0443	1.22 ± 0.0489
CGAGAA	0.725 ± 0.0428	0.818 ± 0.0294	0.857 ± 0.0383
AATTGA	1.92 ± 0.0967	1.88 ± 0.0991	1.75 ± 0.142
ATCTGC	0.624 ± 0.0226	0.711 ± 0.0187	0.798 ± 0.0337
CGTAGA	0.623 ± 0.00876	0.7054 ± 0.00296	0.786 ± 0.024
AGAGAC	0.8 ± 0.0496	0.927 ± 0.0137	0.985 ± 0.0357
AACACC	0.749 ± 0.0181	0.848 ± 0.0177	0.89 ± 0.0213
CAAAAA	1.52 ± 0.0617	1.38 ± 0.0576	1.35 ± 0.0641
CACACG	0.405 ± 0.0118	0.525 ± 0.0166	0.649 ± 0.0779
CTTACC	0.909 ± 0.0427	1.06 ± 0.0534	1.02 ± 0.0246
CCAACG	0.347 ± 0.0246	0.388 ± 0.0249	0.505 ± 0.0781
